Assay results published in PubChem BioAssay (NCATS).
Inconclusive results are not listed. A call without a number means that no potency is given here. The source made the active and inactive calls. Unless noted, the call rests on the fitted dose curve; in most records, active means well fitted curve in the direction sought with a large enough effect; inconclusive means small, poorly fitted or top-dose-only effect, or another doubt; inactive means no such curve, though single readings can be large; an effect the other way counts as inactive or inconclusive.

Experiments:
[1] = target: Peptidyl-prolyl cis-trans isomerase NIMA-interacting 1 (Homo sapiens) (UniProt Q13526); experiment: qHTS Validation Assay to Find Inhibitors of Pin1 (AID 504536; active means well fitted inhibition curve with a large enough effect in the polarisation, with a control signal flat, not every such curve was filed as active; the % refers to the polarisation)
Peptidyl-prolyl cis-trans isomerase NIMA-interacting 1 (Homo sapiens), sequence (Q13526 whole entry, looked up): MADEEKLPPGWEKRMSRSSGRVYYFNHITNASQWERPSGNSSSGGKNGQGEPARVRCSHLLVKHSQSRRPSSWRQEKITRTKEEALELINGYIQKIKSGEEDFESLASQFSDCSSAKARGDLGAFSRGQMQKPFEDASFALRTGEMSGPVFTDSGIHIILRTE
Procedure, shortened: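 Fluorescence polarization competition: compounds (titration) displace HiFluor-488-labeled Pin1-1b peptide from Pin1 (0.3 uM final) in pH 7.5 HEPES buffer with DTT, 10 min at room temperature; %Activity normalized to no-enzyme wells, curves fitted.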

[2] = target: Phosphoglycerate kinase, glycosomal (Trypanosoma brucei brucei) (UniProt P07378); experiment: qHTS Validation Assay to Find Inhibitors of Phosphoglycerate Kinase (AID 504547)
Phosphoglycerate kinase, glycosomal (Trypanosoma brucei brucei), sequence (P07378 whole entry, looked up): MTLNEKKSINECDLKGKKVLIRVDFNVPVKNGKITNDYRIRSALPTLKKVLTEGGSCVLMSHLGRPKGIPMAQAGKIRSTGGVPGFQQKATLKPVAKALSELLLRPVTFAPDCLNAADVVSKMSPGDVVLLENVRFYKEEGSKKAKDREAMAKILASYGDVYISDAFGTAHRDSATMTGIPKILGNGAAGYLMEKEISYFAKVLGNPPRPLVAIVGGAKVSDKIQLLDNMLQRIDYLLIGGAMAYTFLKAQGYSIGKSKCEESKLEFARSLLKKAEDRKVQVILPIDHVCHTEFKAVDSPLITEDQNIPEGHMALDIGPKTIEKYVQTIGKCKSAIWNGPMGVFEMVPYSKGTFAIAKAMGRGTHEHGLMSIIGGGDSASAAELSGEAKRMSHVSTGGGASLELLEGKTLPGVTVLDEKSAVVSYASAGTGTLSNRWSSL
Procedure, shortened: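 PGK activity was coupled to GAPDH (100nM final), which generates the unstable substrate 1,3-bisphosphoglycerate in-well. Reactions ran 60 minutes at room temperature in 100mM TEA pH 7.6, 5mM MgCl2, 0.01% Tween-20, then Kinase-Glo Plus luminescence was read.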

[3] = target: phosphoglycerate mutase (Leishmania major) (UniProt Q4Q090); experiment: qHTS Validation Assay to Find Inhibitors of Phosphoglycerate Mutase (AID 504548); further: series mostly up to about 58 µM
phosphoglycerate mutase (Leishmania major), sequence (Q4Q090 1-553): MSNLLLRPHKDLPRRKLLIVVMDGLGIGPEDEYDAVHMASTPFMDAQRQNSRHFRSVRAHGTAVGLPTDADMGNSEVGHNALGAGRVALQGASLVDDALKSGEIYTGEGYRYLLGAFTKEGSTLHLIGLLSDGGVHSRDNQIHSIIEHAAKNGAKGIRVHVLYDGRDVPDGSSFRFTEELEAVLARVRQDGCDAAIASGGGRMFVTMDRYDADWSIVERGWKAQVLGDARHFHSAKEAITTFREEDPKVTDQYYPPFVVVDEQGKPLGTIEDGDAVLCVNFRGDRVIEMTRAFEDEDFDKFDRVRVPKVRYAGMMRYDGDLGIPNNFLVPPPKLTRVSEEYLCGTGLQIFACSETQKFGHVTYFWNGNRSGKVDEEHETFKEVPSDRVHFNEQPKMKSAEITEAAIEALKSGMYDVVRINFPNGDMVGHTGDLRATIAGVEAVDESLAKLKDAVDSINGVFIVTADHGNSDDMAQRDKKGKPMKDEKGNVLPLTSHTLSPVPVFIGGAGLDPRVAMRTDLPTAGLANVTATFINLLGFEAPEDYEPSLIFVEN
Procedure, shortened: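 Lm PGAM 1.25nM final; 100 mM TEA pH 7.6, 5 mM MgCl2, 0.01% Tween-20; 45 min RT; Kinase-GloPlus, 10 min; end-point luminescence. Enzyme-free wells as negative controls.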

[4] = target: Ubiquitin carboxyl-terminal hydrolase 1 (Homo sapiens) (UniProt O94782); experiment: Inhibitors of USP1/UAF1: Pilot qHTS (AID 504865); further: nearly all actives have a fitted effect of over 35% in size; further: potency means the concentration at half of the fitted maximal effect
Ubiquitin carboxyl-terminal hydrolase 1 (Homo sapiens), sequence (O94782 whole entry, looked up): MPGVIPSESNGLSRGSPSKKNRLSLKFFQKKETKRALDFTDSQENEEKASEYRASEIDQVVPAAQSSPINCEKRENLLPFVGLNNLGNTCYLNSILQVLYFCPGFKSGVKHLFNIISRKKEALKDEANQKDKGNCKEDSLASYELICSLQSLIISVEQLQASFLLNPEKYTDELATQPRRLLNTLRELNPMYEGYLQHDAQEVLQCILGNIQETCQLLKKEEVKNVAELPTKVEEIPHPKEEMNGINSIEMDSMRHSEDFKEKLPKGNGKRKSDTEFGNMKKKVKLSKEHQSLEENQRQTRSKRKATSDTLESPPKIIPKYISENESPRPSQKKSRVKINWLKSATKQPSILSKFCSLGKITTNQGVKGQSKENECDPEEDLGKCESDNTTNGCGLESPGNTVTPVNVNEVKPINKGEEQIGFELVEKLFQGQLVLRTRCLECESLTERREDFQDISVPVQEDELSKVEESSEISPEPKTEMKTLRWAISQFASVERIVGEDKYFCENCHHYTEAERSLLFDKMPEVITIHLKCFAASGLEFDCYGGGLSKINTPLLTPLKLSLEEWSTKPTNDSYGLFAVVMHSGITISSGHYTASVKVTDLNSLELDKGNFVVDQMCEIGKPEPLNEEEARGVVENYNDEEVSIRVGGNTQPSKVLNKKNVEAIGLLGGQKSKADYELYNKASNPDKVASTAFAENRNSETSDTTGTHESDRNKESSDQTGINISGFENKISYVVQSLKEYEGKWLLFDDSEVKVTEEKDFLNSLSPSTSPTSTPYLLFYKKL
Procedure, shortened: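 USP1/UAF1 complex at 1 nM preincubated 15 min at room temperature with compound, then Ub-Rho substrate added at 150 nM final. Fluorescence (480/540 nm) read kinetically in 50 mM HEPES pH 7.8, 0.5 mM EDTA, 1 mM TCEP, 0.1 mg/ml BSA, 0.01% Tween-20.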

[5] = qHTS for Inhibitors of ATXN expression: Validation of Cytotoxic Assay (AID 588349);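 further: cells exposed to compound for 72 hr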
Procedure, shortened: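 HEK293, compound dose series, 72 hr / 37 degrees C; viability via CellTiter Glo (intracellular ATP).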

[6] = qHTS for Inhibitors of ATXN expression: Validation (AID 588378); further: nearly all actives have a fitted effect of over 75% in size; further: potency means the concentration at half of the fitted maximal effect
Procedure, shortened: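 HEK293 cells carrying ATXN2-firefly luciferase reporter, treated with compound 24 h at 37 °C. Viability read first by CellTiter-Fluor (405/525 nm), then reporter expression by Bright-Glo luminescence; controls were a known ATXN2 expression inhibitor and a luciferase inhibitor.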

[7] = target: Galactokinase (Homo sapiens) (UniProt P51570); experiment: qHTS Validation Assay for Inhibitors of Human Galactokinase (GALK) (AID 493189)
Galactokinase (Homo sapiens), sequence (P51570 whole entry, looked up): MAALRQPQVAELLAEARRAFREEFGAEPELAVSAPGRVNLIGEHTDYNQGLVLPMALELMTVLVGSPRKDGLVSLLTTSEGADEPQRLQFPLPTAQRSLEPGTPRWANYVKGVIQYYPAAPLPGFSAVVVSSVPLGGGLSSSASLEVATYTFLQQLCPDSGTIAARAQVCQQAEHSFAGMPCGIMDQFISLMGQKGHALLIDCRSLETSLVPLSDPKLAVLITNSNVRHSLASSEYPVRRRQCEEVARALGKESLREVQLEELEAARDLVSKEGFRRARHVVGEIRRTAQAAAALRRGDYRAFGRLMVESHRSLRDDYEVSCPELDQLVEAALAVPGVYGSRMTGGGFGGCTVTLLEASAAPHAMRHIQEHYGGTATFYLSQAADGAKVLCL
Procedure, shortened: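 GALK (5 nM) with 35 uM ATP and 100 uM galactose in HEPES pH 8.0 with MgCl2, NaCl, DTT and BSA. Reaction ran 1 h at room temperature. Residual ATP read by Kinase-Glo Plus luminescence.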

[8] = Validation screen for small molecules that induce DNA re-replication in SW480 colon adenocarcinoma cells (AID 504364)
Procedure, shortened: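 Cells are treated 48 hr with test compound, stained 40 min with Hoechst at 37 C, and scanned for nuclear fluorescence; compounds inducing re-replication increase nuclei with elevated intensity.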

Row | Compound | outcome [1] | outcome [2] | outcome [3] | Potency [4] | outcome [5] | Potency [6] | outcome [7] | outcome [8]
1 | CC[C@H](C)C(=O)O[C@H]1CCC=C2C=C[C@H](C)[C@H](CC[C@@H]3C[C@@H](O)CC(=O)O3)[C@H]21 | inactive | inactive | inactive | inactive | inactive | inactive |  | 
2 | COc1cc(NS(C)(=O)=O)ccc1Nc1c2ccccc2nc2ccccc12 | inactive | inactive | inactive |  |  | 0.355 µM (active) | inactive | inactive
3 | COc1cc2c(cc1O)CC[C@@H]1[C@@H]2CC[C@]2(C)[C@@H](O)CC[C@@H]12 | inactive | inactive | inactive | inactive |  | inactive |  | 
4 | CN(C)CCCOc1nn(Cc2ccccc2)c2ccccc12 |  |  |  | inactive |  |  |  | 
5 | Nc1cc(Cl)c(NC2=NCCN2)c(Cl)c1 | inactive | inactive | inactive | inactive | inactive | inactive | inactive | inactive
6 | CC(C)C[C@H]1C(=O)N2CCC[C@H]2[C@]2(O)O[C@](NC(=O)[C@@H]3C=C4c5cccc6[nH]c(Br)c(c56)C[C@H]4N(C)C3)(C(C)C)C(=O)N12 |  | inactive | inactive |  |  |  |  | 
7 | C1CCc2nnnn2CC1 | inactive | inactive | inactive | inactive | inactive | inactive | inactive | inactive
8 | CNCCC=C1c2ccccc2CCc2ccccc21 | inactive | inactive | inactive | inactive |  | 15.8 µM (active) | inactive | inactive
9 | CN1CCC(=C2c3ccccc3Sc3ccccc32)CC1 |  |  |  | 39.8 µM (active) |  |  |  | 
10 | N[C@H](CO)C(=O)O | inactive | inactive | inactive | inactive | inactive | inactive | inactive | inactive
11 | CC1(C)CCC(NC(=O)[C@@H](N)CCC(=O)O)CC1 | inactive | inactive | inactive | inactive | inactive | inactive | inactive | inactive
